This is an account of results in PubChem BioAssay (EPA / NIEHS).

Read-out in assay [1]: solute carrier (SLCO1B1), SLCO1B1 (gene 10599)
The experiment in a line: LTEA_HepaRG_SLCO1B1: Life Technologies and Expression Analysis (LTEA) Assay for solute carrier (SLCO1B1) using HepaRG (AID 2283530). The following applies: mRNA level, 48 h; actives raise or lower the signal. In outline: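 Differentiated human HepaRG cells, plated 48 h, switched to serum-free induction medium and exposed in duplicate for 48 h to 8 half-log concentrations (top 100 uM) in 0.5% DMSO. SLCO1B1 mRNA by TaqMan qRT-PCR, normalized to ACTB/GAPDH/POLR2A.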

Read-out in assay [2]: sulfotransferase 2A1 (SULT2A1), SULT2A1 (gene 6822)
Kind of assay: LTEA_HepaRG_SULT2A1: Life Technologies and Expression Analysis (LTEA) Assay for sulfotransferase 2A1 (SULT2A1) using HepaRG (AID 2283531). The settings on record: mRNA level, 48 h; actives raise or lower the signal. In outline:
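Differentiated human HepaRG cells in serum-free induction medium were exposed for 48 h to eight half-log concentrations (top 100 uM, 0.5% DMSO). SULT2A1 mRNA was measured by qRT-PCR, normalized to ACTB, GAPDH and POLR2A, and fitted bidirectionally against DMSO.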

Read-out in assay [3]: Transforming Growth Factor (TGFA), TGFA (gene 7039)
Kind of assay: LTEA_HepaRG_TGFA: Life Technologies and Expression Analysis (LTEA) Assay for Transforming Growth Factor (TGFA) using HepaRG (AID 2283532). The following applies: mRNA level, 48 h; actives raise or lower the signal. In outline:
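qRT-PCR read-out of TGFA transcript, normalized to three housekeeping genes, fitted bidirectionally against 0.5% DMSO baseline. Human HepaRG cultures received chemicals for 48 h at eight half-log concentrations, top 100 uM.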

Read-out in assay [4]: Transforming Growth Factor (TGFB1), TGFB1 (gene 7040)
Kind of assay: LTEA_HepaRG_TGFB1: Life Technologies and Expression Analysis (LTEA) Assay for Transforming Growth Factor (TGFB1) Transporter using HepaRG (AID 2283533). The settings on record: mRNA level, 48 h; actives raise or lower the signal. Put shortly: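 Differentiated human HepaRG cells in serum-free induction medium were exposed in duplicate for 48 h to eight concentrations (top 100 uM, half-log steps, 0.5% DMSO). TGFB1 mRNA was quantified by qRT-PCR, normalized to ACTB, GAPDH, POLR2A, and fitted bidirectionally against DMSO.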

Read-out in assay [5]: TIMP1, TIMP1 (gene 7076)
Kind of assay: LTEA_HepaRG_TIMP1: Life Technologies and Expression Analysis (LTEA) Assay for TIMP1 using HepaRG (AID 2283534). The settings on record: mRNA level, 48 h; actives raise or lower the signal. Put shortly: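 Differentiated human HepaRG cells in serum-free induction medium were exposed 48 h to chemicals (8 half-log concentrations, top 100 uM, 0.5% DMSO). TIMP1 mRNA was quantified by TaqMan qRT-PCR, normalized to ACTB/GAPDH/POLR2A; bidirectional fit versus DMSO.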

Read-out in assay [6]: Tumor necrosis factor receptor 1 (TNFRSF1A), TNFRSF1A (gene 7132)
The experiment in a line: LTEA_HepaRG_TNFRSF1A: Life Technologies and Expression Analysis (LTEA) Assay for Tumor necrosis factor receptor 1 (TNFRSF1A) using HepaRG (AID 2283535). The following applies: mRNA level, 48 h; actives raise or lower the signal. Put shortly: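 Differentiated human HepaRG cells were exposed in duplicate for 48 h in serum-free induction medium to eight concentrations (top 100 uM, half-log steps, 0.5% DMSO). TNFRSF1A mRNA was quantified by qRT-PCR, normalized to ACTB, GAPDH and POLR2A, then fitted bidirectionally against DMSO.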

Read-out in assay [7]: UDP glucuronosyltransferase (UGT1A1), UGT1A1 (gene 54658)
Kind of assay: LTEA_HepaRG_UGT1A1: Life Technologies and Expression Analysis (LTEA) Assay for UDP glucuronosyltransferase (UGT1A1) using HepaRG (AID 2283538). The following applies: mRNA level, 48 h; actives raise or lower the signal. Put shortly:
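mRNA induction or loss of UGT1A1, by TaqMan qRT-PCR, in duplicate HepaRG wells after 48 h exposure to half-log dilutions topping at 100 uM; DMSO (0.5%) served as baseline.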

Read-out in assay [8]: UDP glucuronosyltransferase (UGT1A6), UGT1A6 (gene 54578)
Kind of assay: LTEA_HepaRG_UGT1A6: Life Technologies and Expression Analysis (LTEA) Assay for UDP glucuronosyltransferase (UGT1A6) using HepaRG (AID 2283539). The settings on record: mRNA level, 48 h; actives raise or lower the signal. In outline: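 Human HepaRG cells were dosed for 48 h in serum-free induction medium with 0.5% DMSO vehicle, eight-point half-log series from 100 uM, in duplicate. UGT1A6 mRNA was measured by qRT-PCR, normalized to ACTB, GAPDH, POLR2A, and fitted bidirectionally against DMSO.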

Assay [9] is described as follows: LTEA_HepaRG_LDH_cytotoxicity: Cytotoxicity Assessment in the Life Technologies and Expression Analysis (LTEA) Assay (AID 2283563; active = hit-call score of the fitted dose curve at least 0.9, where 1 is the maximum;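 as to AC50: LDH activity released into spent culture medium as a marker of cell death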). Put shortly: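 Differentiated human HepaRG cells, plated 48 h beforehand, were switched to serum-free induction medium and exposed for 48 h to eight half-log concentrations (top 100 uM) in 0.5% DMSO. LDH was measured in spent medium; activity was fitted relative to DMSO vehicle.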

Assay [10] is described as follows: ATG_XTT_Cytotoxicity: Cytotoxicity Assessment in the Attagene TRANS-FACTORIAL HepG2 Assay (AID 2283584; active = hit-call score of the fitted dose curve at least 0.9, where 1 is the maximum). Put shortly:
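HepG2 human liver cells, transiently transfected with multiple GAL4-UAS reporter units, were dosed and read at 24 h by XTT as cell number. Loss of signal was fitted relative to DMSO negative control baseline.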

Read-out in assay [11]: Cellular tumor antigen p53 (Homo sapiens) (UniProt P04637)
The experiment in a line: LTEA_HepaRG_TP53: Life Technologies and Expression Analysis (LTEA) Assay for Tumor Protein P53 (TP53) using HepaRG (AID 2283537). The following applies: mRNA level, 48 h; actives raise or lower the signal. In outline:
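Gain or loss of TP53 mRNA signal is scored relative to 0.5% DMSO after 48 h chemical treatment of HepaRG liver cells, tested in duplicate at eight half-log concentrations up to 100 uM.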

Read-out in assay [12]: X-box binding protein 1 (XBP1), XBP1 (gene 7494)
The experiment in a line: LTEA_HepaRG_XBP1: Life Technologies and Expression Analysis (LTEA) Assay for X-box binding protein 1 (XBP1) using HepaRG (AID 2283540). The following applies: mRNA level, 48 h; actives raise or lower the signal. In outline: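 Differentiated human HepaRG cells in serum-free induction medium were exposed in duplicate for 48 h to eight half-log concentrations up to 100 uM in 0.5% DMSO. XBP1 mRNA was quantified by qRT-PCR, normalised to ACTB, GAPDH and POLR2A, with bidirectional fitting against DMSO.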

Assay [13] can be described thus: TOX21_p53_BLA_p2_viability: Viability Assessment in the Tox21 HCT-116 p53 Agonism Beta-lactamase Assay, Phase 2 (AID 2283591; active = hit-call score of the fitted dose curve at least 0.9, where 1 is the maximum;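 also: compound exposure lasted 16 h at 37 °C; actives lower the ATP signal meaning cytotoxicity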). In outline: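 HCT116 p53-bla cells, 4000/well, dosed after 5 h plating (217-fold dilution of DMSO stocks) and incubated 16 h at 37C. Viability taken as cellular ATP by CellTiter-Glo luminescence after 30 min RT; signal loss marks cytotoxicity.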

The nature of assay [14]: TOX21_p53_BLA_p3_viability: Viability Assessment in the Tox21 HCT-116 p53 Agonism Beta-lactamase Assay, Phase 3 (AID 2283593; active = hit-call score of the fitted dose curve at least 0.9, where 1 is the maximum;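 also: cells exposed to compound for 16 h before reading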). Put shortly: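 HCT116 cells, 4000/well, dosed 5 h after plating by pin transfer (217-fold dilution from DMSO stock) and incubated 16 h at 37C, 5% CO2. Viability read as ATP luminescence with CellTiter-Glo after 30 min at room temperature.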
The target of assay [15] is Cellular tumor antigen p53 (Homo sapiens) (UniProt P04637). Kind of assay: TOX21_p53_BLA_p3_ratio: Tox21 HCT-116 p53 Agonism Beta-lactamase Assay, Ratio, Phase 3 (AID 2283596; active = hit-call score of the fitted dose curve at least 0.9, where 1 is the maximum). Put shortly: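 Cells were seeded at 4000/well, rested 5 h at 37C, then dosed with DMSO compound solutions (217-fold dilution) for 16 h. CCF4-AM substrate was loaded for 2 h at room temperature, and the 460/530 nm emission ratio was fitted for gain of signal versus DMSO.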

Assay [16] can be described thus: TOX21_p53_BLA_p4_viability: Viability Assessment in the Tox21 HCT-116 p53 Agonism Beta-lactamase Assay, Phase 4 (AID 2283597; active = hit-call score of the fitted dose curve at least 0.9, where 1 is the maximum;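 also: hits lower the luminescence signal meaning cytotoxicity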). Put shortly: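 Cytotoxicity was inferred from loss of CellTiter-Glo luminescence. HCT116 cells had been dosed with compounds after 5 h plating, incubated 16 h at 37C and 5% CO2, and exposed to the CCF4-AM substrate for 2 h.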
For assay [17], the target named is Cellular tumor antigen p53 (Homo sapiens) (UniProt P04637). The experiment in a line: TOX21_p53_BLA_p5_ratio: Tox21 HCT-116 p53 Agonism Beta-lactamase Assay, Ratio, Phase 5 (AID 2283599; active = hit-call score of the fitted dose curve at least 0.9, where 1 is the maximum). In outline:
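HCT-116 p53-bla cells (4000/well) plated 5 h, dosed with compound (217-fold DMSO dilution) for 16 h at 37 C; CCF4-AM substrate 2 h at room temperature. Activity is the 460/530 nm emission ratio (405 nm excitation), fitted in gain-of-signal direction versus DMSO.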

A short description of assay [18]: TOX21_p53_BLA_p5_viability: Viability Assessment in the Tox21 HCT-116 p53 Agonism Beta-lactamase Assay, Phase 5 (AID 2283600; active = hit-call score of the fitted dose curve at least 0.9, where 1 is the maximum). In outline: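 Luciferase-coupled ATP quantitation of cells treated for 16 h (37C, 5% CO2) with test chemicals delivered in DMSO via a 217-fold dilution; 4000 cells/well; reagent incubated 30 min at room temperature before luminescence reading.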

Records with an inconclusive call do not appear. Active and inactive are the calls of the source. The calls were made as follows, unless noted: active = hit-call score of the fitted dose curve at least 0.9, where 1 is the maximum; inactive = score below 0.9.

Chain of Cellular tumor antigen p53 (Homo sapiens) (P04637 whole entry, looked up): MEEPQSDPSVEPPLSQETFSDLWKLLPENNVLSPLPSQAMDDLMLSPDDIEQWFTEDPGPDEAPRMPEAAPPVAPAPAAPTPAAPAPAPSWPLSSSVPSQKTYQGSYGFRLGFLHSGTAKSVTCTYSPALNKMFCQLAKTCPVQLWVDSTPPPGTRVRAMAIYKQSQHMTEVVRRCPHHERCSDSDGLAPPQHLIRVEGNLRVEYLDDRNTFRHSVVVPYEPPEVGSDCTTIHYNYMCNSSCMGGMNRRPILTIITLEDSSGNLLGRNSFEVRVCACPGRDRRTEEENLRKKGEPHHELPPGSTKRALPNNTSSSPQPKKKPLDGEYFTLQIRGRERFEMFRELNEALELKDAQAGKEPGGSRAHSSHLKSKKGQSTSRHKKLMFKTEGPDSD

As for `CC(=O)OC1CC(C)OC(C)O1` (stereo not given), the call in [1], in assay [2], in assay [3], in [4], in assay [5] and in [6] was inactive. The result in [7], in [8], in assay [9] and in [10] was inactive.

As for `CCCC(=O)O`, the compound was called inactive in assay [1], in assay [2], in assay [3], in [4], in [5] and in assay [6]. The compound was classed as inactive in [7], in assay [8] and in assay [9].

As for `O=C1c2c(O)cccc2Cc2cccc(O)c21`, the compound was classed as inactive in assay [1], in assay [2], in [3], in assay [5], in assay [6] and in [11]. Moreover, the compound was called inactive in [7], in assay [8], in assay [12], in [9], in assay [10] and in assay [13]. The call in assay [14], in assay [15], in assay [16], in assay [17] and in assay [18] was inactive.

Turning to `COc1ccc(C(=O)Nc2nc3ccccc3c(NCc3ccccc3)c2C#N)cc1`, the AC50 (as a rule, the concentration giving half of the maximal activity seen) was 16.3 µM (active) in [1]; 21.2 µM (active) in assay [2]; 7.58 µM (active) in [4]; 3.8 µM (active) in [7]; 63.1 µM (active) in assay [17]. Moreover, the result in [3], in assay [5], in [6], in [11], in assay [8] and in assay [9] was inactive. For the same compound, the result in [15] and in assay [16] was inactive.

`O=C1O[C@H]([C@H](O)CO)C(O)=C1O`: the compound was classed as inactive in assay [2], in assay [3], in assay [4], in assay [5], in assay [6] and in assay [11]. Further, the compound was classed as inactive in assay [7], in assay [8], in assay [9], in assay [10], in assay [13] and in [14]. For the same compound, the result in assay [15], in assay [16] and in assay [17] was inactive.

For the compound `CC(=O)O[C@]1(C(C)=O)CC[C@H]2[C@@H]3C=C(Cl)C4=CC(=O)[C@@H]5C[C@@H]5[C@]4(C)[C@H]3CC[C@@]21C`, the AC50 in assay [1] is 76.8 µM (active); in assay [2] it was 50 µM (active); in assay [7] it was 72.3 µM (active); in assay [8], 73.3 µM (active); in assay [9], 53.7 µM (active). Also, the result in [3], in assay [4], in assay [5], in assay [6], in [12] and in assay [10] was inactive.
